Screening results deposited in PubChem BioAssay by National Center for Advancing Translational Sciences (NCATS).
a7 integrin act = integrin-mediated muscular dystrophy alleviation activation. alpha7betagal myoblasts, beta-gal FDG fluorescence, 48 h. Potency, µM (highest dose often 38.3 µM), usual class: activators. 350,000 tested, 0.064% active; further: nearly all actives have a fitted effect of over 60% in size
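alpha7betagal+/- myoblasts (passage 13, 250/well) treated 48 h at 37C with compounds at 1:260 dilution of DMSO stock. Lysed, then beta-galactosidase activity read as FDG fluorescence (ex 480/em 540) after 30 min, with pre-read for autofluorescence.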
TSHR antag = antagonists of human thyroid stimulating hormone receptor. TSHR-expressing cells, TSH-stimulated cAMP HTRF, 2 h; stronger effect = lower value. AID 504810. 330,000 tested, 0.2% active. activity change, negative = inhibition, % at 11.5 µM;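 active means activity change below a set negative limit, meaning inhibition stronger than a set level, cut at about -70% in these data; inconclusive means activity change between two set negative limits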
Target sequence (P16473 whole entry, looked up): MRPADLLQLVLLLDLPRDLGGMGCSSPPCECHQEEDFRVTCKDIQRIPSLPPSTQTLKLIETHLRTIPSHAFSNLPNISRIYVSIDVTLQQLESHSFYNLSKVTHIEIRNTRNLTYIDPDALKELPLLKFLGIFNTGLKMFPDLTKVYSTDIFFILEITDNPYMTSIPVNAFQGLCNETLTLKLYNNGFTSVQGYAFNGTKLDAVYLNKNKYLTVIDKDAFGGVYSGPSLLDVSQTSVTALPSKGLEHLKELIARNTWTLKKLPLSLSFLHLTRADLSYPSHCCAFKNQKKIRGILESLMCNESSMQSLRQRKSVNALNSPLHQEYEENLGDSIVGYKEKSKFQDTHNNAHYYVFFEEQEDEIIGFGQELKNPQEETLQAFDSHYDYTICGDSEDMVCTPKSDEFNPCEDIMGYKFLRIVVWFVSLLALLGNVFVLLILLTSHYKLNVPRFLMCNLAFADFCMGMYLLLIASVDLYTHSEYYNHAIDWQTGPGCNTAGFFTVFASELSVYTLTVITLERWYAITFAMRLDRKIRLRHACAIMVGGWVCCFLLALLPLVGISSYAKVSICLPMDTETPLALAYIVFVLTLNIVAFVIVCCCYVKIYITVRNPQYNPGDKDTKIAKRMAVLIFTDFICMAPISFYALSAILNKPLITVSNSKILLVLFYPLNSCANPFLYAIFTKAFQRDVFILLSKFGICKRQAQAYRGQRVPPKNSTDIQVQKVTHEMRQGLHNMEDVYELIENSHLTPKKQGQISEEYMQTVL
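Competitive HTRF cAMP read-out (cryptate anti-cAMP antibody, cAMP-d2; 30 min, room temperature) in freshly harvested TSHR cells. Compounds added before TSH at EC80 (4nM final), followed by 2 hours' incubation at 37 deg C.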
Eya2 inh = inhibitors of human Eya2 phosphatase activity; Potency, µM (doses to about 76.9 µM), most hits filed as inhibitors; 330,000 tested, 0.006% active; AID 488837; recombinant Eya2, OMFP fluorescence dephosphorylation (OMFP is methylfluorescein phosphate)
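Eya2 (0.2 uM) preincubated 10 min at ambient with compound, then OMFP substrate added at 50 uM; 10 min reaction in 50 mM HEPES pH 7.5, 50 mM NaCl, 5 uM MgCl2, 0.05% BSA, 1 mM DTT. Fluorescence read at Ex 485/Em 525 nm.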
TCR act = activates T cell receptor signaling; 330,000 tested, under 10 active; primary human leukocytes, anti-CD3, IL-2 HTRF, 48 h; Potency, µM (top dose mostly 9.22 µM), most hits filed as activators
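Activity was scored as IL-2 release from primary human leukocytes given only a TCR signal (a-CD3 beads) plus compound for 48 hr. Detection used a two-antibody HTRF format read at 665nm.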
Of the large screens only hits and unclear results are named; the others gave an inactive call. Only some compounds are listed: those with a hit (about 0.24% of all), similar ones and a draw of the others. Unless noted, the call rests on the fitted dose curve; in most records, active means well fitted curve in the direction sought with a large enough effect; inconclusive means small, poorly fitted or top-dose-only effect, or another doubt; inactive means no such curve, though single readings can be large; an effect the other way counts as inactive or inconclusive.

CCOC(=O)Cc1csc(NC(=S)NC(=O)c2cc(OC)c(OC)c(OC)c2)n1	a7 integrin act 3.5µM
COCc1c(C(=O)OCc2nc3ccsc3c(=O)[nH]2)oc2ccccc12	a7 integrin act 1.1µM
O=C(O)c1ccc(NC2=C(Cl)C(=O)c3ccccc3C2=O)cc1	a7 integrin act inconclusive, TSHR antag -86.8
CC(C)(C)C(=O)NC(=S)NNC(=O)c1sc2ccccc2c1Cl	TSHR antag -93.9
CCN(c1cccc(C)c1)S(=O)(=O)c1cn(CC(=O)OC)c2ccc([N+](=O)[O-])cc12	TSHR antag -130
CCOC(=O)c1nnc(-c2ccccc2)o1	none (no result: TCR act)
N#CC1=C(N)N2C(=C(C#N)C1c1ccc(Br)cc1)Nc1ccccc12 (stereo not drawn)	TSHR antag -78.6
COc1ccc(-c2cc(-c3ccc(Cl)cc3)c(C#N)c(SCC(=O)O)n2)cc1	TSHR antag -72
CN(CC(=O)Nc1ccccc1C(F)(F)F)Cc1c(O)ccc2ccccc12	TSHR antag -98.6
CCc1nnc(NC(=O)CSc2nnc(CNc3ccc(C)cc3)n2C)s1	none
COc1ccccc1C(=O)NCCOc1ccc(C(C)(C)C)cc1	a7 integrin act 8.91µM (no result: TCR act)
CC(Sc1nc(-c2ccccc2)c(-c2ccccc2)[nH]1)C(=O)NCC1CCCO1 (stereo not drawn)	none (no result: TSHR antag, Eya2 inh, TCR act)
O=C(O)CCSc1nc2ccccc2n1Cc1ccccc1	TSHR antag -116.6
CC(=O)N1c2ccc(S(=O)(=O)NCCC(=O)Nc3cccc(Cl)c3)cc2CC1C (stereo not drawn)	TSHR antag -126.4
CCCCN(C(=O)CSc1nnc(-c2ccccc2)o1)c1c(N)n(CCC)c(=O)[nH]c1=O	none
O=C(NNC(=S)NC1CCCCC1)c1sc2ccccc2c1Cl	none
CCCn1c(SCCC(=O)O)nc2ccccc21	a7 integrin act inconclusive
Cc1cc2c(s1)c1c(n2C)C(=O)N(Cc2ccccc2F)C1	none (no result: a7 integrin act, TCR act)
COc1cccc(OC)c1C(=O)Nc1cccc(NC(=O)c2cccs2)c1	none
Cc1cc(C)n2nc(N)nc2n1	none (no result: TSHR antag, Eya2 inh)
COc1cc2nc(N3CCCN(C)CC3)nc(NC3CCN(Cc4ccccc4)CC3)c2cc1OC	none (no result: a7 integrin act, TCR act)
Cc1ccc(NC(=O)Cn2ncc3c([nH]c4ccccc43)c2=O)cc1Cl	TSHR antag -70.0
O=C(CNc1cc(S(=O)(=O)N2CCOCC2)ccc1N1CCCC1)Nc1ccc(Cl)cc1	none (no result: TSHR antag, Eya2 inh)
O=C(O)c1ccc(/C=N/Nc2nc3ccccc3[nH]2)cc1	none
COCOCCn1cc(CN2CCS(=O)(=O)N(Cc3ccc(-c4ccccc4)cc3)C(C(C)C)C2=O)nn1 (stereo not drawn)	none (no result: TSHR antag, Eya2 inh, TCR act)
CCOc1cc(/C=C/c2ccc3cccc([N+](=O)[O-])c3n2)cc(Cl)c1O	TSHR antag -72
CN(CC(=O)Nc1ccccc1Cl)C(=O)COC(=O)c1ccc(Cl)nc1	none
COc1cccc(N2CCN(c3ncnc4c3[nH]c3ccc(F)cc34)CC2C)c1 (stereo not drawn)	TSHR antag -105
Cc1ccc(C)c(S(=O)(=O)N2CCCOC2CNC(=O)C(=O)NCCC2=CCCCC2)c1 (stereo not drawn)	TSHR antag inconclusive
Cc1ccc([C@H]2C[C@@H](O)[C@H](n3cc(C4CC4)nn3)CN2C(=O)c2cccs2)cc1	none (no result: TSHR antag, Eya2 inh, TCR act)
COc1ccc(Cl)cc1NC(=O)C1CCN(C(=O)C2CC(=O)N(c3ccc(C)cc3)C2)CC1 (stereo not drawn)	TSHR antag -113.4
OCC1OC(n2cnc3c(NCc4ccccc4O)ncnc32)C(O)C1O (stereo not drawn)	none (no result: TSHR antag, Eya2 inh)
C#C[C@]1(OC(C)=O)CCC2C3CCC4=CC(=O)CC[C@@H]4C3CC[C@@]21C (stereo partly drawn)	TSHR antag -88 (no result: a7 integrin act)
COc1cccc(N2CCN(c3ncnc4c3[nH]c3ccccc34)CC2C)c1 (stereo not drawn)	TSHR antag -100 (no result: a7 integrin act)
Cc1cc(C)c(C)c(S(=O)(=O)Nc2cccc(-n3cnnn3)c2)c1C	none
COc1ccc(N(C(=O)c2snc(C(N)=O)c2N)C(C(=O)NC2CCCC2)c2ccco2)cc1 (stereo not drawn)	none
CNc1c(NC(=O)c2ccc3c(c2)OCO3)c(=O)oc2ccccc12	TSHR antag -135.9
COc1ccc([C@H]2N[C@]3(CCCN(Cc4ccc(Cl)cc4)C3=O)[C@H]3C(=O)N(Cc4ccccc4)C(=O)[C@@H]23)cc1	none (no result: TSHR antag, Eya2 inh, TCR act)
Cn1ncc(S(=O)(=O)Cc2ccccc2)c(Br)c1=O	none (no result: a7 integrin act, TCR act)
COc1ccc(CN2CCNC(=O)C2CC(=O)NCCc2nc(C)c(C)s2)c(OC)c1 (stereo not drawn)	none
C(=N\Nc1nc2ccccc2[nH]1)/c1ccncc1	a7 integrin act inconclusive, TSHR antag -88
O=C(Cn1ncc2c([nH]c3ccccc32)c1=O)Nc1cccnc1	none
COc1ccc(-n2c(C)cc(C(=O)COC(=O)c3ccc(O)cc3O)c2C)cc1	TSHR antag -73.5
Cc1cc(C2(c3ccc(O)c(C)c3)C(=O)Nc3ccccc32)ccc1O	none
COc1ccc(NS(=O)(=O)c2cccc(NC(=O)C3=NN(c4ccccc4)C(=O)CC3)c2)cc1	TSHR antag -112
COc1ccc(NC(C)=O)cc1S(=O)(=O)NC1CCSc2ccccc21 (stereo not drawn)	none
CS(=O)(=O)c1ccc(C(=O)OCC(=O)NC23CC4CC(CC(C4)C2)C3)cc1[N+](=O)[O-]	TSHR antag -76
CCCNc1c(NS(=O)(=O)c2ccc(Br)cc2)c(=O)oc2ccccc12	TSHR antag -146.7
Cc1cccc(/C=C/C(=O)c2cc(Br)ccc(=O)c2O)c1	TSHR antag -87.8
CC(C)(C)OC(=O)NCCc1nnc(SCc2ccccc2Cl)o1	none
CCOC(=O)c1c(/C=N/Nc2ccccc2)c2sc(C)cc2n1C	none (no result: a7 integrin act, TCR act)
O=[N+]([O-])c1cccc2ccc(/C=C/c3ccc(Cl)cc3)nc12	none
CCS(=O)(=O)N1CCCC(C(=O)c2ccc(OC)cc2C)C1 (stereo not drawn)	a7 integrin act 11.2µM
O=C(C=Cc1ccccc1)c1cc(Br)ccc1O	none (no result: TSHR antag, Eya2 inh)
COc1ccc(NS(=O)(=O)c2cn(C)cn2)cc1Cl	TSHR antag -141.6
O=C(NCCc1ccc(F)cc1)N[C@@H](Cc1ccccc1)C(=O)O	a7 integrin act 11µM
CC(=O)N1c2ccc(S(=O)(=O)NCCC(=O)Nc3ccccc3C)cc2CC1C (stereo not drawn)	TSHR antag -133.4
O=[N+]([O-])c1cccc(CON=Cc2ccccc2O)c1	none (no result: TSHR antag, Eya2 inh, TCR act)
CC(=O)c1ccc(N(C(=O)CNC(=O)c2ccco2)C(C(=O)NC2CCCC2)c2ccc(C)o2)cc1 (stereo not drawn)	a7 integrin act 10µM
C=CCN(CC=C)C(=O)c1ccc(OC2CCN(S(=O)(=O)N(C)C)CC2)cc1	a7 integrin act 5.01µM
O=C(NCCN1CCOCC1)c1cc(-c2ccccc2)nc2ccccc12	none (no result: TSHR antag, Eya2 inh, TCR act)
COc1ccc(S(=O)(=O)Nc2ccc(C)cc2)cc1N(C)S(=O)(=O)c1ccc(Cl)cc1	TSHR antag -90.6
CCOc1ccccc1NC(=O)c1cccc2c1C(=O)N(C1CCCCC1)C2	a7 integrin act 3.2µM
N#CCC(=O)Nc1ccc(C(=O)Nc2cccc(S(=O)(=O)N3CCCC3)c2)cc1	none (no result: TSHR antag, Eya2 inh, TCR act)
O=C(CSc1ccccn1)Nc1ccccc1F	none
